Results filed as inconclusive are left out. Active and inactive are the calls of the source. Calls come from the whole dose curve; as a rule, active = well fitted curve in the direction sought with a large enough effect; inconclusive = small, poorly fitted or top-dose-only effect, or another doubt; inactive = no such curve, though single readings can be large; an effect the other way counts as inactive or inconclusive.
Experiments:
[1] = Cell Viability - LYMP2-003 (AID 965); details: LYMP2-003 lymphoblastoid cell viability; series mostly up to 92.2 µM;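 note: cells exposed to compounds for 24 h before reading; nearly all actives have a fitted effect of over 50% in size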
In short: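 Human lymphoblastoid cells (2500/well) were pre-incubated 5 hr at 37 C, then exposed to compounds over a concentration range for 24 hr at 37 C. Intracellular ATP was read by CellTiter-Glo luminescence; AC50 came from Hill-equation fits.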

[2] = Cell Viability - LYMP2-004 (AID 966); details: LYMP2-004 lymphoblastoid cell viability, qHTS; series mostly up to 92.2 µM; note: nearly all actives have a fitted effect of over 65% in size
In short: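 AC50 values come from Hill modelling of concentration-dependent loss of intracellular ATP, measured by CellTiter-Glo luminescence. Human LYMP2-004 lymphoblastoid cells (2500/well) were exposed to compound for 24 h at 37 C.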

[3] = Cell Viability - LYMP2-009 (AID 968); details: LYMP2-009 lymphoblastoid cell viability; series mostly up to 92.2 µM; note: nearly all actives have a fitted effect of over 55% in size
[4] = Cell Viability - LYMP2-011 (AID 969); details: LYMP2-011 lymphoblastoid cells viability; series mostly up to 92.2 µM; note: nearly all actives have a fitted effect of over 60% in size
In short: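 Cytotoxicity qHTS with ATP content as read-out: lymphoblastoid cells (2500/well) exposed to compound for 24 h at 37 C, then luciferase luminescence measured. Concentration-response data fitted with the standard Hill equation to give AC50.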

[5] = Cell Viability - LYMP2-013 (AID 970); details: LYMP2-013 lymphoblastoid cells viability; series mostly up to 92.2 µM; note: nearly all actives have a fitted effect of over 55% in size
In short: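 qHTS cytotoxicity: ATP-dependent luminescence (CellTiter-Glo, 30 min room temperature) read after 24 h compound exposure at 37 C of 2500 LYMP2-013 lymphoblastoid cells per well. Concentration-response fitted with Hill equation to give AC50.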

[6] = Cell Viability - LYMP2-015 (AID 971); details: LYMP2-015 lymphoblastoid cell viability; series mostly up to 92.2 µM; note: nearly all actives have a fitted effect of over 55% in size
In short: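 Cytotoxicity readout: decrease in intracellular ATP (CellTiter-Glo luminescence) in 2500 LYMP2-015 lymphoblastoid cells/well after 24 h compound exposure at 37 C. Concentration-response data fitted with the standard Hill equation to give AC50.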

[7] = Cell Viability - LYMP2-017 (AID 972); details: LYMP2-017 lymphoblastoid cell viability; series mostly up to 92.2 µM; note: nearly all actives have a fitted effect of over 55% in size
In short: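 CellTiter-Glo luminescence (cellular ATP, 30 min RT) measured cytotoxicity after 24 hr compound treatment at 37 C. Cells were a human lymphoblastoid line, LYMP2-017, plated at 2500/well and incubated 5 hr first; concentration-response fitted with Hill equation for AC50.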

[8] = Cell Viability - LYMP2-021 (AID 974); details: LYMP2-021 lymphoblastoid cells viability; series mostly up to 92.2 µM; note: nearly all actives have a fitted effect of over 55% in size
In short: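 AC50 values come from Hill-equation fits to CellTiter-Glo luminescence (ATP content), read after 24 hour compound exposure at 37 C of 2500 LYMP2-021 lymphoblastoid cells/well; tetraoctylammonium bromide as positive control.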

[9] = Cell Viability - LYMP2-023 (AID 975); details: LYMP2-023 lymphoblastoid cell viability; series mostly up to 92.2 µM; note: nearly all actives have a fitted effect of over 55% in size
In short: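 Intracellular ATP, read by CellTiter-Glo luminescence, reports viability after 24 hr compound exposure at 37 C. 2500 lymphoblastoid cells/well (LYMP2-023) seeded 5 hr beforehand; Hill fits give AC50; positive control tetraoctylammonium bromide.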

[10] = Cell Viability - LYMP2-006 (AID 978); details: LYMP2-006 lymphoblastoid cell viability, qHTS; series mostly up to 92.2 µM; note: nearly all actives have a fitted effect of over 60% in size
In short: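 Human lymphoblastoid cells, 2500 per well, were preincubated 5 hr at 37 C, then exposed to compounds for 24 hr at 37 C in complete medium. Viability was read as intracellular ATP by CellTiter-Glo luminescence; AC50 from Hill-equation fits of qHTS concentration-response data.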

[11] = Cell Viability - LYMP2-007 (AID 979); details: LYMP2-007 lymphoblastoid cell viability; series mostly up to 92.2 µM;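 note: cells exposed to compound for 24 h before reading; nearly all actives have a fitted effect of over 60% in size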
In short: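 AC50 values come from Hill-equation fits of luminescent intracellular ATP (CellTiter-Glo, 30 min, room temperature) following 24 h compound exposure at 37 C. Cells: LYMP2-007 lymphoblastoid line, 2500 per well, in complete culture medium.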

[12] = Cell Viability - LYMP2-008 (AID 980); details: LYMP2-008 lymphoblastoid cell viability, qHTS; series mostly up to 92.2 µM; note: nearly all actives have a fitted effect of over 60% in size
In short: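 Cytotoxicity determined from ATP-dependent luciferase luminescence (CellTiter-Glo) following 24 h compound exposure of human lymphoblastoid LYMP2-008 cells at 37 C. Concentration-response data fitted to the Hill equation to give AC50.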

[13] = Cell Viability - LYMP2-010 (AID 981); details: LYMP2-010 lymphoblastoid cell viability, qHTS; series mostly up to 92.2 µM; note: nearly all actives have a fitted effect of over 55% in size
In short: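 CellTiter-Glo ATP luminescence measured cytotoxicity after 24 h compound exposure at 37 C. LYMP2-010 cells were seeded at 2500/well, with tetraoctylammonium bromide as control; concentration-response curves gave AC50 values by the Hill equation.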

[14] = Cell Viability - LYMP2-012 (AID 982); details: LYMP2-012 lymphoblastoid cell viability qHTS; series mostly up to 92.2 µM
[15] = Cell Viability - LYMP2-014 (AID 983); details: LYMP2-014 lymphoblastoid cells, viability qHTS; series mostly up to 92.2 µM; note: nearly all actives have a fitted effect of over 50% in size
In short: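 Intracellular ATP loss, read by luciferase luminescence, measures acute cytotoxicity after 24 h compound exposure of lymphoblastoid LYMP2-014 cells (2500/well, 37 C). Concentration-response data fitted to the Hill equation for AC50.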

[16] = Cell Viability - LYMP2-016 (AID 984); details: LYMP2-016 lymphoblastoid cell viability, qHTS; series mostly up to 92.2 µM; note: nearly all actives have a fitted effect of over 55% in size
In short: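 Human lymphoblastoid cells (LYMP2-016), 2500/well in complete medium, preincubated 5 hr at 37 C, then compound-treated 24 hr at 37 C. Intracellular ATP read by CellTiter-Glo luminescence after 30 min at room temperature; AC50 from Hill-equation concentration-response fits.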

[17] = Cell Viability - LYMP2-018 (AID 985); details: LYMP2-018 lymphoblastoid cells, viability (qHTS); series mostly up to 92.2 µM; note: nearly all actives have a fitted effect of over 50% in size
In short: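 Viability read as CellTiter-Glo luminescence (cellular ATP) after 24 hr compound exposure at 37 C of 2500 LYMP2-018 lymphoblastoid cells/well, pre-plated 5 hr. Hill-equation modelling gave AC50.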

[18] = Cell Viability - LYMP2-020 (AID 986); details: series mostly up to 92.2 µM; note: nearly all actives have a fitted effect of over 55% in size
In short: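 Cytotoxicity in qHTS format: luminescent ATP readout from CellTiter-Glo after 24 h compound exposure at 37 C in complete medium. LYMP2-020 lymphoblastoid cells were seeded at 2500/well; concentration-response data fitted to the Hill equation for AC50.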

[19] = Cell Viability - LYMP2-024 (AID 988); details: LYMP2-024 lymphoblastoid cell viability; series mostly up to 92.2 µM; note: nearly all actives have a fitted effect of over 60% in size
In short: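 Cytotoxicity was taken as a decrease in ATP (CellTiter-Glo luminescence) after 24 hr compound exposure at 37 C of LYMP2-024 lymphoblastoid cells, 2500 cells/well. Concentration-response data were fitted to the Hill equation to give AC50.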

[20] = Cell Viability - LYMP2-026 (AID 989); details: LYMP2-026 lymphoblastoid cell viability, qHTS; series mostly up to 92.2 µM; note: nearly all actives have a fitted effect of over 50% in size
In short: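 Cytotoxicity read as ATP-dependent luminescence (CellTiter-Glo, 30 min room temperature) after 24 h compound treatment at 37 C. LYMP2-026 lymphoblastoid line seeded at 2500 cells/well; AC50 derived by standard Hill equation.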

Measured: Potency
Potency is the fitted concentration of half-maximal effect.

c1cc(OCC2CO2)cc(OCC2CO2)c1 (stereo not drawn)
active: [1] 25.1 µM | [2] 20 µM | [3] 39.8 µM | [4] 39.8 µM | [5] 50.1 µM | [6] 39.8 µM | [7] 39.8 µM | [8] 39.8 µM | [9] 50.1 µM | [10] 39.8 µM | [11] 39.8 µM | [12] 39.8 µM | [13] 31.6 µM | [14] 31.6 µM | [15] 39.8 µM | [16] 25.1 µM | [17] 31.6 µM | [18] 39.8 µM | [19] 39.8 µM | [20] 39.8 µM

C=CC(=O)OCC(CO)(COC(=O)C=C)COC(=O)C=C
active: [1] 3.98 µM | [4] 5.01 µM | [5] 5.01 µM | [6] 5.01 µM | [7] 5.01 µM | [8] 3.98 µM | [9] 6.31 µM | [10] 5.01 µM | [11] 5.01 µM | [12] 5.01 µM | [13] 3.98 µM | [14] 3.98 µM | [15] 5.01 µM | [16] 5.01 µM | [17] 3.98 µM | [18] 3.98 µM | [19] 3.16 µM | [20] 6.31 µM

O=Nc1ccc(Nc2ccccc2)cc1
active: [1] 7.94 µM | [2] 7.94 µM | [3] 7.94 µM | [4] 7.94 µM | [5] 10 µM | [6] 3.98 µM | [7] 6.31 µM | [8] 5.01 µM | [9] 6.31 µM | [10] 7.94 µM | [11] 5.01 µM | [12] 7.94 µM | [13] 5.01 µM | [14] 7.94 µM | [15] 6.31 µM | [16] 6.31 µM | [17] 3.98 µM | [18] 5.01 µM | [19] 2.51 µM | [20] 6.31 µM

Source: PubChem BioAssay (NCATS)
